# Data as given in ChEMBL document CHEMBL4649991.
# Where “and” joins values, the source holds several entries; their conditions need not be identical. Equal entries are not always repeated.
# What was measured:
# [1] = target: Bromodomain-containing protein 4 (Homo sapiens) (UniProt O60885); details: Compound concentration 10.0 uM, Protein concentration 2.0 uM
# [2] = target: T1, Transcription intermediary factor 1-alpha (Homo sapiens) (UniProt O15164); details: Compound concentration 10.0 uM, Protein concentration 2.0 uM
# T1 sequence (whole entry): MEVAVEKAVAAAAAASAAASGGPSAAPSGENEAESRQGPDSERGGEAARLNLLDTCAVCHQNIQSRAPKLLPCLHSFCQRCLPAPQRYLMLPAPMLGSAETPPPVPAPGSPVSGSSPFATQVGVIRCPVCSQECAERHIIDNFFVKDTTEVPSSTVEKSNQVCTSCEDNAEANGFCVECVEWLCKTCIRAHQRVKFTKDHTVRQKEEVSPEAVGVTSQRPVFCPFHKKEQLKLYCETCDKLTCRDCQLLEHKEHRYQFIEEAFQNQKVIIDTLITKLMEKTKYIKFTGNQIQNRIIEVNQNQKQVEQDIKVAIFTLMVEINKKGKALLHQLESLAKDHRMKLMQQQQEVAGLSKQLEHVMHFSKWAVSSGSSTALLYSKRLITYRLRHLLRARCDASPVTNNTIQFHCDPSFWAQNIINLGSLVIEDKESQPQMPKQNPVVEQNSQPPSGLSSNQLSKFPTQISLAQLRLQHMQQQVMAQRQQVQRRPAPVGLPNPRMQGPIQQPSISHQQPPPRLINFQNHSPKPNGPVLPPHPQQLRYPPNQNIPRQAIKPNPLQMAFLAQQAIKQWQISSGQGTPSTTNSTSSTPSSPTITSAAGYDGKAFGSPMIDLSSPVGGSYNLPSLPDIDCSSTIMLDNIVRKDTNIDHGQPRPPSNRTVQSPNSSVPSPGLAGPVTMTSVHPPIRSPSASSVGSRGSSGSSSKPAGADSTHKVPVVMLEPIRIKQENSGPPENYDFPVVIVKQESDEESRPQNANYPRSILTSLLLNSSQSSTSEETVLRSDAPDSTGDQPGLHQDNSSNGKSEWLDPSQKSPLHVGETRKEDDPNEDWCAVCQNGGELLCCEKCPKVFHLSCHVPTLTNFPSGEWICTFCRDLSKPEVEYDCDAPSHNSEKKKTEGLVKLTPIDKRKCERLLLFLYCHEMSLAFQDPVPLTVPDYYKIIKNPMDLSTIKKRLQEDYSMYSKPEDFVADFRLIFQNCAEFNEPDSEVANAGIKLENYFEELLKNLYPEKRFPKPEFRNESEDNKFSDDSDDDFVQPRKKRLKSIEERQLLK
smiles,measurement,setting,value
Cc1cc(=O)n(C)c2cc(N3C(=O)CC[C@@H](NS(=O)(=O)CC(C)C)[C@@H]3c3ccc(Cl)cc3)ccc12,ΔTm,[1],-0.29 °C and 0.14 °C
same,ΔTm,[2],0.23 °C
